PubChem BioAssay (Tox21)
Inconclusive results are not listed. Calls of active or inactive are those of the source. Unless noted, the call rests on the fitted dose curve; in most records, active means well fitted curve in the direction sought with a large enough effect in the repeat runs; inconclusive means weak or mixed curves; inactive means no such curve, though single readings can be large; an effect the other way counts as inactive or inconclusive.

Assays:
[1] = qHTS assay for small molecule agonists of the p53 signaling pathway (AID 651631; calls by dose curve; further: nearly all actives have a fitted effect of over 15% in size)
Outline: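 Quantitative high-throughput format: 4,000 p53RE-bla HCT-116 cells/well, 5 h pre-incubation, 16 h compound exposure at 37 °C, 2 h room-temperature substrate step, fluorescence intensity measured.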

[2] = qHTS assay for small molecules that induce genotoxicity in human embryonic kidney cells expressing luciferase-tagged ATAD5 (AID 651632); further: nearly all actives have a fitted effect of over 15% in size
Outline: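 HEK293T cells carrying a luciferase reporter tagged to ATAD5 were exposed to compound or DMSO vehicle for 16 hr at 37C, 5% CO2. Amplite was added, and after 30 min at room temperature luciferase activity was read as a marker of ATAD5 induction.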

[3] = qHTS assay for small molecule agonists of the p53 signaling pathway - cell viability (AID 651633; calls by dose curve;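 further: p53RE-bla HCT reporter cells with a stable beta-lactamase p53 reporter; series mostly up to about 83 µM; nearly all actives have a fitted effect of over 30% in size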)
Outline: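 p53RE-bla cells, seeded at 4,000 per well and rested 5 h at 37 C/5% CO2, received compounds in DMSO for 16 h at 37 C. CellTiter-Glo was then added, and luminescence was read after 30 min at room temperature to gauge cytotoxicity.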

[4] = qHTS assay for small molecules that induce genotoxicity in human embryonic kidney cells expressing luciferase-tagged ATAD5 - cell viability (AID 651634; calls by dose curve; further: nearly all actives have a fitted effect of over 25% in size)
Outline: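 HEK293T cells expressing luciferase-tagged ATAD5 were exposed to compound or DMSO for 15.5 hr at 37C, 5% CO2. Viability was then read as live-cell protease activity by CellTiter-Fluor fluorescence after 30 min at 37C.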

[5] = qHTS assay for small molecule disruptors of the mitochondrial membrane potential - cell viability (AID 720634; calls by dose curve;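 further: human HepG2 liver cancer cells; series mostly up to about 83 µM; nearly all actives have a fitted effect of over 20% in size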)
Outline: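 HepG2 cells seeded overnight at 37 C, then exposed to compound or DMSO for 1 hr at 37 C, 5% CO2. m-MPI dye added, then CellTiter-Glo for 30 min at room temperature; viability read as ATP luminescence.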

[6] = qHTS assay for small molecule disruptors of the mitochondrial membrane potential (AID 720635); further: potency means the concentration at half of the fitted maximal effect
Outline: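 HepG2 cells (2,000/well) attached overnight at 37C, then took compound for 1 hr at 37C, 5% CO2. Mito-MPS dye was added for 30 min; fluorescence was read at 490/535 nm (monomers) and 540/590 nm (aggregates).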

[7] = qHTS assay to test for compound auto fluorescence at 590 nm (red) in HepG2 cells (AID 720674)
Outline: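 Rose Bengal sodium served as the red fluorophore standard. HepG2 monolayers (overnight attachment, MEM with 10% FBS) were exposed to test compounds for 1 hr at 37 C and read at Ex 540/Em 590 nm.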

[8] = qHTS assay to test for compound auto fluorescence at 535 nm (green) in HepG2 cells (AID 720675)
[9] = qHTS assay to test for compound auto fluorescence at 460 nm (blue) in HEK293 cells (AID 720678)
Outline: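 Intrinsic compound fluorescence is recorded in live HEK293 cultures after overnight incubation at 37C, 5% CO2, using excitation 405 nm and emission 460 nm. Values are referenced to triamterene.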

[10] = qHTS assay to test for compound auto fluorescence at 590 nm (red) in HEK293 cells (AID 720679)
Outline: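 Red autofluorescence, HEK293 cells: 2,000 cells/well; attach 4-5 hr 37C; add 23 nL cpd or DMSO; incubate o/n 37C 5% CO2; read Ex540/Em590; Rose Bengal sodium reference.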

[11] = qHTS assay to test for compound auto fluorescence at 535 nm (green) in HEK293 cells (AID 720680)
[12] = qHTS assay to test for compound auto fluorescence at 460 nm (blue) in HEK293 cell free culture (AID 720681)
Outline: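 Test compounds were pinned into cell-free culture medium (DMEM with 10% FBS) and fluorescence was read directly at Ex/Em 405/460 nm. Signals were expressed as fluorescence equivalents of triamterene, with DMSO vehicle as control.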

[13] = qHTS assay to test for compound auto fluorescence at 535 nm (green) in HEK293 cell free culture (AID 720682)
Outline: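 Measurement is a direct plate read of green fluorescence (485 nm in, 535 nm out) after compound addition to serum-supplemented DMEM lacking cells, with fluorescein used to express intensities.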

[14] = qHTS assay to test for compound auto fluorescence at 590 nm (red) in HEK293 cell free culture (AID 720683)
Outline: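 Tox21 10K library compounds were pinned into cell-free DMEM with 10% FBS and fluorescence was read at excitation 540 nm. Activity is expressed as Rose Bengal sodium equivalency.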

[15] = qHTS assay to test for compound auto fluorescence at 460 nm (blue) in HepG2 cell free culture (AID 720685)
Outline: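 Compound (23 nL) or DMSO pinned into cell-free MEM with 10% FBS; blue fluorescence read at 405/460 nm excitation/emission, expressed as auto-fluorescence equivalency to triamterene.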

[16] = qHTS assay to test for compound auto fluorescence at 535 nm (green) in HepG2 cell free culture (AID 720686)
[17] = qHTS assay to test for compound auto fluorescence at 460 nm (blue) in HepG2 cells (AID 720687)
Outline: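 Cells (2,000/well in MEM with 10% FBS) attached overnight at 37 C, then were exposed to compound or DMSO for 1 hr at 37 C, 5% CO2. Fluorescence read at Ex/Em 405/460 nm, expressed as triamterene-equivalent signal.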

[18] = target: Glucocorticoid receptor (Homo sapiens) (UniProt P04150); assay: qHTS assay to identify small molecule agonists of the glucocorticoid receptor (GR) signaling pathway (AID 720691; active means well fitted activation curve with a large enough effect in the signal ratio in the repeat runs, not every such curve was filed as active; the % refers to the signal ratio)
Outline: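 GR-bla HeLa cells (beta-lactamase reporter under glucocorticoid response element) were plated 4 h at 37 C/5% CO2, given compounds in DMSO, and incubated 18 h at 37 C. LiveBLAzer B/G FRET substrate was added for 2 h at room temperature, then fluorescence intensity read.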

[19] = qHTS assay to test for compound auto fluorescence at 590 nm (red) in HepG2 cell free culture (AID 720684)
Outline: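 Red fluorescence (540 nm excitation, 590 nm emission) was measured after compound transfer into cell-free MEM supplemented with 10% FBS. Values are equivalencies against Rose Bengal sodium.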

[20] = target: Glucocorticoid receptor (Homo sapiens) (UniProt P04150); assay: qHTS assay to identify small molecule antagonists of the glucocorticoid receptor (GR) signaling pathway (AID 720692; active means well fitted inhibition curve with a large enough effect in the signal ratio in the repeat runs, not every such curve was filed as active; the % refers to the signal ratio)
Outline: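 GR-bla HeLa cells (beta-lactamase reporter under glucocorticoid response element) were pre-plated 4 h at 37 C, treated with compounds plus 5 nM dexamethasone (final) for 18 h, then read by LiveBLAzer B/G FRET fluorescence after 2 h.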
On the % scale 0 is the no-effect control and ±100 the full control effect.

Sequence of Glucocorticoid receptor (Homo sapiens) (P04150 whole entry, looked up): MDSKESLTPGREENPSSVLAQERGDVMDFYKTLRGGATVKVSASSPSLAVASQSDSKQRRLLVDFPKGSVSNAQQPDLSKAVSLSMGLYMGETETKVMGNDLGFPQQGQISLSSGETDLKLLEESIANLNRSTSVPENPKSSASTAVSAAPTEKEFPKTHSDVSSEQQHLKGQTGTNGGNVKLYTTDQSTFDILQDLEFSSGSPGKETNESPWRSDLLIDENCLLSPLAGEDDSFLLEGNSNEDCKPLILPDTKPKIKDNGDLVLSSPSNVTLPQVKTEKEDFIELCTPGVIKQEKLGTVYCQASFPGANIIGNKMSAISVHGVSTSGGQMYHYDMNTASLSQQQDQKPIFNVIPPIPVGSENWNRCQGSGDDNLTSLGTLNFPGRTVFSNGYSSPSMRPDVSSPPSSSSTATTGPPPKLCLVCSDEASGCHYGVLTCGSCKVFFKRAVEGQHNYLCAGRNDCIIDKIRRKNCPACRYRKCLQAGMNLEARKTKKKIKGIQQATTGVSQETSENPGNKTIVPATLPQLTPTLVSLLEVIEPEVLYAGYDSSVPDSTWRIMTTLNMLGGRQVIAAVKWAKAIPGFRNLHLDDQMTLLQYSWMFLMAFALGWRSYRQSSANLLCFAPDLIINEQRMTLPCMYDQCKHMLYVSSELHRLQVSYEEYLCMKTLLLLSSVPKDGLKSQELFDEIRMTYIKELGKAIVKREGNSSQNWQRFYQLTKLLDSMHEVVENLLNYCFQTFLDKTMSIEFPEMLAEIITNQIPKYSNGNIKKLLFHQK

CC(C)(C)c1cccc(O)c1
active: Potency [6] 48.6 µM
inactive: Potency [1] | Potency [2] | Potency [3] | Potency [4] | Potency [5] | outcome [7] | outcome [8] | outcome [9] | outcome [10] | outcome [11] | outcome [12] | outcome [13] | outcome [14] | outcome [15] | outcome [16] | outcome [17] | Potency [18]

CO[C@@]1(NC(=O)CSCC#N)C(=O)N2C(C(=O)O)=C(CSc3nnnn3C)CS[C@@H]21
inactive: Potency [1] | Potency [2] | Potency [3] | Potency [4] | Potency [5] | Potency [6] | outcome [7] | outcome [8] | outcome [9] | outcome [10] | outcome [11] | outcome [12] | outcome [13] | outcome [14] | outcome [19] | outcome [16] | Potency [18]

NCCC(O)(P(=O)(O)O)P(=O)(O)O
inactive: Potency [1] | Potency [2] | Potency [3] | Potency [4] | Potency [5] | Potency [6] | outcome [7] | outcome [8] | outcome [9] | outcome [10] | outcome [11] | outcome [12] | outcome [13] | outcome [14] | outcome [19] | outcome [15] | outcome [16] | outcome [17] | Potency [18] | Potency [20]

CC(C)CC(=O)OCc1ccccc1
inactive: Potency [1] | Potency [2] | Potency [3] | Potency [4] | Potency [5] | Potency [6] | outcome [7] | outcome [8] | outcome [9] | outcome [10] | outcome [11] | outcome [12] | outcome [13] | outcome [14] | outcome [19] | outcome [15] | outcome [16] | outcome [17] | Potency [18] | Potency [20]

O=C(O[C@@H](C(=O)O)[C@@H](OC(=O)c1ccccc1)C(=O)O)c1ccccc1
inactive: Potency [1] | Potency [2] | Potency [3] | Potency [4] | Potency [5] | Potency [6] | outcome [7] | outcome [8] | outcome [9] | outcome [10] | outcome [11] | outcome [12] | outcome [13] | outcome [14] | outcome [19] | outcome [15] | outcome [16] | outcome [17] | Potency [18] | Potency [20]

CCC(=O)Nc1ccc(O)cc1
inactive: Potency [1] | Potency [2] | Potency [3] | Potency [4] | Potency [5] | Potency [6] | outcome [7] | outcome [8] | outcome [9] | outcome [10] | outcome [11] | outcome [12] | outcome [13] | outcome [14] | outcome [19] | outcome [15] | outcome [16] | outcome [17] | Potency [18]

C=Cc1ccccc1
inactive: Potency [1] | Potency [2] | Potency [3] | Potency [4] | Potency [5] | Potency [6] | outcome [7] | outcome [8] | outcome [9] | outcome [10] | outcome [11] | outcome [12] | outcome [13] | outcome [14] | outcome [19] | outcome [15] | outcome [16]

CC(C)S
inactive: Potency [1] | Potency [2] | Potency [3] | Potency [4] | Potency [5] | Potency [6] | outcome [7] | outcome [8] | outcome [9] | outcome [10] | outcome [11] | outcome [12] | outcome [13] | outcome [14] | outcome [19] | outcome [15] | outcome [16] | outcome [17] | Potency [18] | Potency [20]

CC/C=C\CCOC(=O)CCCCC
inactive: Potency [1] | Potency [2] | Potency [3] | Potency [4] | Potency [5] | Potency [6] | outcome [7] | outcome [8] | outcome [9] | outcome [10] | outcome [11] | outcome [12] | outcome [13] | outcome [14] | outcome [19] | outcome [15] | outcome [16] | outcome [17]

CCN(O)CC
inactive: Potency [1] | Potency [2] | Potency [3] | Potency [4] | Potency [5] | Potency [6] | outcome [7] | outcome [8] | outcome [9] | outcome [10] | outcome [11] | outcome [12] | outcome [13] | outcome [14] | outcome [19] | outcome [15] | outcome [16] | outcome [17]

O=Cc1ccc(F)c(Br)c1
inactive: Potency [1] | Potency [2] | Potency [3] | Potency [4] | Potency [5] | Potency [6] | outcome [7] | outcome [8] | outcome [9] | outcome [10] | outcome [11] | outcome [12] | outcome [13] | outcome [14] | outcome [19] | outcome [16] | outcome [17]

CCCCC1CCC(=O)O1 (stereo not drawn)
inactive: Potency [1] | Potency [2] | Potency [3] | Potency [4] | Potency [5] | Potency [6] | outcome [7] | outcome [8] | outcome [9] | outcome [10] | outcome [11] | outcome [12] | outcome [13] | outcome [14] | outcome [19] | outcome [15] | outcome [16] | outcome [17] | Potency [18]

CC1(C)O[C@@H]2C[C@H]3[C@@H]4CCC5=CC(=O)CC[C@]5(C)[C@@]4(F)[C@@H](O)C[C@]3(C)[C@]2(C(=O)CCl)O1
inactive: Potency [1] | Potency [2] | Potency [3] | Potency [4] | Potency [5] | fluorescence, relative to Rose Bengal [7] -0.0973% [at 18.6 µM] | fluorescence, % of fluorescein control [8] -0.093% [at 18.6 µM] | fluorescence, % of triamterene [9] -0.0183% [at 18.6 µM] | fluorescence, % of fluorescent control [10] -0.0534% [at 18.6 µM] | fluorescence, % of fluorescein [11] -0.0811% [at 18.6 µM] | fluorescence, % of fluorescent control [12] -0.106% [at 18.6 µM] | activity change [13] 0.0954% [at 18.6 µM] | fluorescence, % of fluorescent control [14] -0.0463% [at 18.6 µM] | fluorescence, % of Rose Bengal [19] 0.173% [at 18.6 µM] | fluorescence, % of fluorescent control [15] 0.0173% [at 18.6 µM] | fluorescence, % of fluorescein control [16] 0.0501% [at 18.6 µM] | fluorescence, % of fluorescent control [17] -0.0673% [at 18.6 µM]
active: Potency [6] 8.04 µM

CCOC(=O)[C@H](CCc1ccccc1)N[C@@H](C)C(=O)N1Cc2cc(OC)c(OC)cc2C[C@H]1C(=O)O
inactive: Potency [1] | Potency [2] | Potency [3] | Potency [4] | Potency [5] | Potency [6] | outcome [7] | outcome [8] | outcome [9] | outcome [10] | outcome [11] | outcome [12] | outcome [13] | outcome [14] | outcome [15] | outcome [16] | outcome [17]
